Test results as given in the supplement of paper PMC10849652.
Targets with a hit are over-represented here; the source holds about 7,900 in all. About 0.6% of all pairs of compound and target were hits. Values without a mark were called inactive.

Tests used:
Assay in all cases: log2 fold change, soluble protein after heating vs DMSO (PISA); higher = thermal stabilisation; K562 cells, 10 uM, 30 min; active = over 0.2 and 3.5 SD of the protein, either way, in both replicates (recomputed)
[1] = compound: NC(=O)Nc1cc(-c2cccc(F)c2)sc1C(=O)N[C@H]1CCCNC1
Outline: (§1)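 Soluble protein was defined as the supernatant after 21,000xg for 90 min. It came from K562 cells at 2×10^6 cells/mL given 10 μM compound for 30 min, heated in aliquots for 3 min across 48°C-58°C, pooled, and extracted in PBS with 0.5% NP-40 at 4°C, and was quantified by TMTpro 16plex LC-MS/MS with equalised channel sums. Thermal stability against control samples, from duplicates, is reported as log2 fold change.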

[2] = compound: NC(=O)c1cnc(N[C@@H]2CCCC[C@@H]2N)nc1Nc1cccc(-n2nccn2)c1
Outline: as §1

[3] = compound: NC1(c2ccc(-c3nc4ccn5c(=O)[nH]nc5c4cc3-c3ccccc3)cc2)CCC1
Outline: as §1

[4] = compound: NCC(=O)Nc1ccc(-n2nc(C(F)(F)F)cc2-c2ccc3c(ccc4ccccc43)c2)cc1
Outline: as §1

entinostat = compound: Nc1ccccc1NC(=O)c1ccc(CNC(=O)OCc2cccnc2)cc1 [entinostat]
Outline: as §1

vorinostat = compound: O=C(CCCCCCC(=O)Nc1ccccc1)NO [vorinostat]
Outline: as §1

citarinostat = compound: O=C(CCCCCCNC(=O)c1cnc(N(c2ccccc2)c2ccccc2Cl)nc1)NO [citarinostat]
Outline: as §1

silmitasertib = compound: O=C(O)c1ccc2c(c1)nc(Nc1cccc(Cl)c1)c1ccncc12 [silmitasertib]
Outline: as §1

[5] = compound: O=C1NC(=O)C(c2cnc3ccccn23)=C1c1cn2c3c(cc(F)cc13)CN(C(=O)N1CCCCC1)CC2
Outline: as §1

[6] = compound: c1cc(OCCN2CCCCC2)cc(-c2n[nH]c3ccc(-c4nnc[nH]4)cc23)c1
Outline: as §1

entospletinib = compound: c1cn2cc(-c3ccc4cn[nH]c4c3)nc(Nc3ccc(N4CCOCC4)cc3)c2n1 [entospletinib]
Outline: as §1

Sequence of UniProt P49189 (P49189 whole entry, looked up): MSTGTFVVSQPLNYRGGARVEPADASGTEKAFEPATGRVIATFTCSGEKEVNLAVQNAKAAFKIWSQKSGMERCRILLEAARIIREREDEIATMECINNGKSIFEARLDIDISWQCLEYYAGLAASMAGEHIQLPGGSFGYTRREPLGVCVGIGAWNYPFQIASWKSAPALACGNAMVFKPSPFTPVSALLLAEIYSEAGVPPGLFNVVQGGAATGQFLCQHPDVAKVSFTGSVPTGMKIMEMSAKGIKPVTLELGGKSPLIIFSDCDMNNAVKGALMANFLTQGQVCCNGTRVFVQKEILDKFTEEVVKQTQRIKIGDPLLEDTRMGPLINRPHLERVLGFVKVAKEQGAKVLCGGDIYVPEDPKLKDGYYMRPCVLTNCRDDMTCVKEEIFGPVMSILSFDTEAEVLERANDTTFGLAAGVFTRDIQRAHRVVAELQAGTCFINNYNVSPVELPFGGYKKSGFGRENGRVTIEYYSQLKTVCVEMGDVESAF
Sequence of UniProt P08243 (P08243 whole entry, looked up): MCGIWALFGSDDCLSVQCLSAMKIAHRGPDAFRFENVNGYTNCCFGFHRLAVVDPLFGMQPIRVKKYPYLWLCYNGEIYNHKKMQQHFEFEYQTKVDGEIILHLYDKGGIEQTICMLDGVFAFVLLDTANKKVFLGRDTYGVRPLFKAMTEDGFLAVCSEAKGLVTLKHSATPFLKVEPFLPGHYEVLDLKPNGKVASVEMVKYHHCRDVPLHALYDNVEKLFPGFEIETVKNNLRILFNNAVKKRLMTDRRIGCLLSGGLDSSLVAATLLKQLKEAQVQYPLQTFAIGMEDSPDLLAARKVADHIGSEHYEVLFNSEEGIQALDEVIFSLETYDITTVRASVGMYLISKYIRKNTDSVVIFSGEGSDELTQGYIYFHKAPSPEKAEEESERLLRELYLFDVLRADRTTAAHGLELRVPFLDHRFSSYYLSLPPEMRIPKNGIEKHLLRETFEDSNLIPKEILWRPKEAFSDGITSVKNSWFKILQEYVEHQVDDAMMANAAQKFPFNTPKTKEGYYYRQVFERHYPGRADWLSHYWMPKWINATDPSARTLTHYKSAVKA
Sequence of UniProt Q14457 (Q14457 whole entry, looked up): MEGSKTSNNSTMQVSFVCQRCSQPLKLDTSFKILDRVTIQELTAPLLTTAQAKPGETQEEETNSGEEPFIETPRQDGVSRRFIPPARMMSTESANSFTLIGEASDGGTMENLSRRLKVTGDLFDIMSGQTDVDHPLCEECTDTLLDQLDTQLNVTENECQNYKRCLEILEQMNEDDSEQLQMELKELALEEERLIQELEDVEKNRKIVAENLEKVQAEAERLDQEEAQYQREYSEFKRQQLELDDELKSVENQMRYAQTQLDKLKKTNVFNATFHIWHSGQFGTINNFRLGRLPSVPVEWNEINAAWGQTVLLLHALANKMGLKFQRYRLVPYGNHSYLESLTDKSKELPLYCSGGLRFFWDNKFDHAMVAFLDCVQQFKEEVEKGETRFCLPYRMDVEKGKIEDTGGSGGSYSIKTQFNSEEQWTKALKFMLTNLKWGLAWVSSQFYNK
Sequence of UniProt O14981 (O14981 whole entry, looked up): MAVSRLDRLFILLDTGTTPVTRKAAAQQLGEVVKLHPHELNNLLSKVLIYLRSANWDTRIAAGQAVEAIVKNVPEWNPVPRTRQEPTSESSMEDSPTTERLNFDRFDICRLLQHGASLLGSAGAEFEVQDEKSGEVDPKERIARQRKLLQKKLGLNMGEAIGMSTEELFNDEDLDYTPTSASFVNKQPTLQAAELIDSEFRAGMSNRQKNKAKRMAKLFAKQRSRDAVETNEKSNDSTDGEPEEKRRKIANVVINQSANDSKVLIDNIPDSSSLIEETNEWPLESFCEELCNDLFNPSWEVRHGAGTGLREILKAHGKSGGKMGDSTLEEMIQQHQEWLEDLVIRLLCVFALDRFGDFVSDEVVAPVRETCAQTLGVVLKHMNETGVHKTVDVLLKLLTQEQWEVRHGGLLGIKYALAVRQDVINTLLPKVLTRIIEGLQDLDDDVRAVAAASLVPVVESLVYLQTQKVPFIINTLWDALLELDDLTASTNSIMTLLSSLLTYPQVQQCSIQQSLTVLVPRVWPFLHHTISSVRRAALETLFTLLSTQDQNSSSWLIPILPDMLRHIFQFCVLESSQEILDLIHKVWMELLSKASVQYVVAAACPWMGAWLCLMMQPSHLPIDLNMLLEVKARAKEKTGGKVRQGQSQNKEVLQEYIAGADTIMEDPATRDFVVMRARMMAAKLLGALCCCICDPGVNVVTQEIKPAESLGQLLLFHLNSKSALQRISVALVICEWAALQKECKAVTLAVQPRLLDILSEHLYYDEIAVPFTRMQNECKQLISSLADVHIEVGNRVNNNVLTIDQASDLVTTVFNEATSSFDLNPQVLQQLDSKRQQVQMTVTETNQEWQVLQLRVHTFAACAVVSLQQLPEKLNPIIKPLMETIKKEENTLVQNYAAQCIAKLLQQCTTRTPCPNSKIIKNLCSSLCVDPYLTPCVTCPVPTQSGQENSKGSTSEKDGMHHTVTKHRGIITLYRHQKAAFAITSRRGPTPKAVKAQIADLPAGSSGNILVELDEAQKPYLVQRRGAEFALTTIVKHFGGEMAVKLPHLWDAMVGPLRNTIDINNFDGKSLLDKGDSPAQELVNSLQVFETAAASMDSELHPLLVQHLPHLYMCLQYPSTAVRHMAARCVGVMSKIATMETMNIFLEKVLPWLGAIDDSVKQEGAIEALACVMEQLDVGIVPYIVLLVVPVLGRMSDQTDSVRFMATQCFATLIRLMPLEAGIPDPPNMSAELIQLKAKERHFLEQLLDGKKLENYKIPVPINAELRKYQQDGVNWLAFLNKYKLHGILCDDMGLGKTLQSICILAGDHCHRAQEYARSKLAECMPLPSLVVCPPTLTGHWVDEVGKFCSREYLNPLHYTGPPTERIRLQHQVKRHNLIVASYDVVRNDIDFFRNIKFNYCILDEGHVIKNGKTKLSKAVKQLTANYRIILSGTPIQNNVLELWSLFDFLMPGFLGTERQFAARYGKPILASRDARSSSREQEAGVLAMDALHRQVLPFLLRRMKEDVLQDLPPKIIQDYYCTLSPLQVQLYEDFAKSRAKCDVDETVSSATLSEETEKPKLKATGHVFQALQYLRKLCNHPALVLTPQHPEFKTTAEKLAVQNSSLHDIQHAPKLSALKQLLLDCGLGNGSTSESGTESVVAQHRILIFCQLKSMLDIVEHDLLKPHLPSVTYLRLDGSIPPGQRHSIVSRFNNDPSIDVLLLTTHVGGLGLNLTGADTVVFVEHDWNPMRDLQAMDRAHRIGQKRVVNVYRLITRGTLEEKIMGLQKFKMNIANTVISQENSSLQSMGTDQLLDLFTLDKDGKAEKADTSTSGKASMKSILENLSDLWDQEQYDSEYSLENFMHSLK
Sequence of UniProt P21283 (P21283 whole entry, looked up): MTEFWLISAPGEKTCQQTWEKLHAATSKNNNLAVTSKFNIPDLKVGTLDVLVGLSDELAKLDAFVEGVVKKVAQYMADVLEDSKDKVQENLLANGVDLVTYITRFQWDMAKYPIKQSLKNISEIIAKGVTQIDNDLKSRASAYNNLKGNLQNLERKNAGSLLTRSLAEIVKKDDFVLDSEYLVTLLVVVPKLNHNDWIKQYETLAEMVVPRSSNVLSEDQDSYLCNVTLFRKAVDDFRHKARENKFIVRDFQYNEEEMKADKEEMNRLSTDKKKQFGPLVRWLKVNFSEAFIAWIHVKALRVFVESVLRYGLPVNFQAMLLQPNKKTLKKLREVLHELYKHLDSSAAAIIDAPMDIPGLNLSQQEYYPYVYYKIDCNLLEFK
Sequence of UniProt P15291 (P15291 whole entry, looked up): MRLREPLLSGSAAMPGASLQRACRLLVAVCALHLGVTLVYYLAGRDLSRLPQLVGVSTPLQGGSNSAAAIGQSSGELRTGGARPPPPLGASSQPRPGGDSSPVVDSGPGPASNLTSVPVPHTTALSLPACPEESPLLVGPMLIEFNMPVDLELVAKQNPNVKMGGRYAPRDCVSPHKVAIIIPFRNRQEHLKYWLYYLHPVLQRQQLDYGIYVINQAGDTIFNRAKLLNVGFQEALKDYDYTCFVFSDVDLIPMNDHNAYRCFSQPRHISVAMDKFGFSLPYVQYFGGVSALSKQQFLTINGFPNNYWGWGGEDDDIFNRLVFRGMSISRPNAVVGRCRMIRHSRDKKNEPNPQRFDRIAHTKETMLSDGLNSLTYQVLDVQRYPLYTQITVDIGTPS
Sequence of UniProt P31751 (P31751 whole entry, looked up): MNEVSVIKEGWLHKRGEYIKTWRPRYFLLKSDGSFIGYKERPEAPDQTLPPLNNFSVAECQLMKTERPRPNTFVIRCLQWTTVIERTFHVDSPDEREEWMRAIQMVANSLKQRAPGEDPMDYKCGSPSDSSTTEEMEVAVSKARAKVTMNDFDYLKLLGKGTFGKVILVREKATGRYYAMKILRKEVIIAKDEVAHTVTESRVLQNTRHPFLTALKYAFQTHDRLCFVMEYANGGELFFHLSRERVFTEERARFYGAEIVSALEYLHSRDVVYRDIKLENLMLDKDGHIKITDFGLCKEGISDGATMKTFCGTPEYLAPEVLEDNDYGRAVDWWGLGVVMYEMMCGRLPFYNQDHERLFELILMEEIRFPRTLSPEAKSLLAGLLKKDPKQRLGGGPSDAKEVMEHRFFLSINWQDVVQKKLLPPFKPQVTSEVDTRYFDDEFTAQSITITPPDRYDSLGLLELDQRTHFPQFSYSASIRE
Sequence of UniProt O00170 (O00170 whole entry, looked up): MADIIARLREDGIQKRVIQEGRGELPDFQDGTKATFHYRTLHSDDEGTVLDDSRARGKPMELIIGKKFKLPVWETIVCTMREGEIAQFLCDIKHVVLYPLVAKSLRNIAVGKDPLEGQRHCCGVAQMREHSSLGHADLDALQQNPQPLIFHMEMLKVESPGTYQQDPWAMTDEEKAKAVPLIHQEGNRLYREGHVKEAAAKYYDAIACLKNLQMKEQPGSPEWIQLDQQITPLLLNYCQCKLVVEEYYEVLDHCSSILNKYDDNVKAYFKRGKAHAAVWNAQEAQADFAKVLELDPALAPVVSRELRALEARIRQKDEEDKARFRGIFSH
Sequence of UniProt O00244 (O00244 whole entry, looked up): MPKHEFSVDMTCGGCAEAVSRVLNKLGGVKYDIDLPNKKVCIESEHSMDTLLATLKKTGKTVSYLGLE

Row | Target | log2 fold change [1] | log2 fold change [2] | log2 fold change [3] | log2 fold change [4] | log2 fold change (entinostat) | log2 fold change (vorinostat) | log2 fold change (citarinostat) | log2 fold change (silmitasertib) | log2 fold change [5] | log2 fold change [6] | log2 fold change (entospletinib)
1 | BTAF1 (UniProt O14981) | -0.024 | -0.012 | -0.152 | -0.104 | 0.012 | 0.037 | 0.038 | 0.036 | -0.062 | 0.079 | -0.005
2 | AMD1 (UniProt P17707) | 0.043 | -0.091 | -0.074 | -0.149 | -0.038 | -0.093 | 0.007 | 0.004 | -0.007 | -0.08 | 0.045
3 | ATP23 (UniProt Q9Y6H3) | 0.014 | 0.06 | 0.002 | -0.057 | -0.012 | 0.044 | -0.012 | -0.027 | 0.02 | -0.045 | 0.077
4 | APAF1 (UniProt O14727) | 0.016 | 0.033 | -0.116 | -0.104 | 0.031 | 0.048 | 0.093 | -0.116 | -0.062 | -0.016 | -0.099
5 | BECN1 (UniProt Q14457) | 0.045 | 0.083 | -0.006 | -0.016 | -0.024 | -0.073 | -0.046 | 0.026 | -0.071 | 0.021 | 0.011
6 | BST2 (UniProt Q10589) | 0.031 | 0.02 | 0.003 | 0.132 | 0.03 | -0.026 | -0.058 | 0.009 | 0.112 | -0.092 | -0.009
7 | AARS2 (UniProt Q5JTZ9) | -0.029 | -0.018 | -0.212 | -0.086 | 0.045 | 0.015 | 0.037 | -0.051 | -0.026 | 0.06 | -0.082
8 | ARGLU1 (UniProt Q9NWB6) | -0.089 | 0.01 | 0.168 | -0.08 | -0.071 | -0.061 | 0.026 | -0.245 | 0.319 | -0.208 | -0.013
9 | B4GALT1 (UniProt P15291) | 0.053 | 0.114 | -0.279 | 0.199 | -0.01 | -0.01 | 0 | 0 | -0.039 | -0.027 | 0.039
10 | ATP1B3 (UniProt P54709) | -0.065 | -0.011 | 0.066 | 0.004 | -0.041 | -0.007 | 0.037 | 0.002 | -0.057 | -0.088 | -0.031
11 | ADPRHL2 (UniProt Q9NX46) | -0.022 | -0.02 | -0.056 | -0.045 | 0.027 | -0.039 | 0.076 | -0.045 | -0.028 | 0.055 | 0.024
12 | AIP (UniProt O00170) | -0.004 | 0.011 | -0.128 | 0.018 | 0.084 | 0.076 | 0.105 | 0.038 | 0.031 | 0.036 | -0.031
13 | ALDH9A1 (UniProt P49189) | 0.079 | 0.051 | -0.024 | 0 | -0.014 | -0.209 | -0.014 | -0.033 | 0.025 | 0.055 | 0.066
14 | AGO1 (UniProt Q9UL18) | 0.108 | 0.011 | 0.049 | 0.073 | -0.012 | -0.05 | 0.439 (active) | 0.12 | -0.067 | -0.413 | -0.2
15 | ACADM isoform 2 (UniProt P11310) | -0.044 | 0.01 | -0.024 | 0.029 | -0.019 | -0.007 | 0.037 | -0.032 | -0.101 | 0.009 | -0.001
16 | AKT1 (UniProt P31749) | -0.085 | -0.276 | 1.61 (active) | -0.002 | 0.201 | -0.024 | 0.138 | 0.004 | 0.1 | 0.027 | -0.04
17 | ALDH9A1 isoform 3 (UniProt P49189) | 0.04 | -0.025 | -0.011 | -0.05 | 0.003 | -0.003 | 0.025 | -0.045 | -0.033 | 0.015 | -0.017
18 | BCCIP isoform 2 (UniProt Q9P287) | 0 | -0.001 | -0.096 | -0.011 | 0.027 | 0.033 | 0.021 | 0.096 | -0.029 | -0.031 | 0.008
19 | AKT2 (UniProt P31751) | -0.008 | -0.266 (active) | 1.18 (active) | -0.051 | 0.085 | 0.022 | 0.077 | -0.026 | -0.017 | -0.013 | 0.005
20 | ATP6V1C1 (UniProt P21283) | -0.015 | -0.135 | -0.173 | -0.09 | 0.062 | 0.039 | 0.008 | 0.03 | 0.025 | -0.103 | -0.02
21 | ARFGEF1 (UniProt Q9Y6D6) | 0.028 | 0.121 | -0.023 | 0.006 | -0.044 | 0.02 | 0.009 | 0.065 | 0.023 | 0.069 | -0.009
22 | ASNS (UniProt P08243) | -0.033 | -0.018 | -0.019 | 0.008 | -0.007 | 0.018 | 0.013 | -0.044 | -0.021 | -0.026 | 0.004
23 | APPL1 (UniProt Q9UKG1) | -0.032 | -0.012 | -0.023 | -0.043 | -0.053 | 0.009 | 0.04 | 0.022 | -0.046 | 0.07 | 0.027
24 | ATOX1 (UniProt O00244) | 0.175 | 0.273 | -0.032 | 0.03 | 0.081 | -0.018 | 0.091 | -0.105 | -0.081 | -0.004 | -0.005
25 | ATG4B isoform 2 (UniProt Q9Y4P1) | 0.08 | -0.104 | -0.401 | -0.151 | 0.154 | 0.268 | 0.005 | 0.003 | -0.093 | -0.023 | 0.11
